These results are taken from ChEMBL document CHEMBL3988442, “University of Dundee, Small-Polar-MMV Screening Library” (2021).

The whole screen tested about 48,000 compounds, of which about 13,000 (27%) showed an effect of 50% or more. Some of the results follow.

In the test the test system is Wolbachia pipientis. The test is described as follows: Anti-Wolbachia Cell-Based Screen. Further details: scale not given: in the data most compounds retested in dose-response had high values. The format is functional. As to conditions: 5 µM.
Turning to `O=C(N[C@@H]1CCN(C(=O)C2CCOCC2)C[C@H]1O)c1ccccn1`, the “Percent Effect” value is listed as 2.955%.

In the case of `CC(C)NC(=O)NC[C@H]1OC[C@@H](NCc2ccc(S(C)(=O)=O)cc2)[C@@H]1O`, the “Percent Effect” value was 9.83%. As for `CCOC(=O)C1CCN(C(=O)CN2CCCC2Cc2ccccc2)CC1` (stereo not drawn), the “Percent Effect” value is reported as -0.766%.

As to `CCOC(=O)CC(C)Nc1nc(C(C)(C)C)nc2c1cnn2C` (stereo not drawn), the “Percent Effect” value is on record as -7.754%. The same measure for `Cc1ccc(S(=O)(=O)NCCNC(=O)c2ccoc2)cc1F`: -0.905%; for `CN(C)c1ncccc1CNS(=O)(=O)c1ccccc1Cl`: 109.5%. For `Cc1cc(NCC2CCCO2)cc(=O)n1C` (stereo not drawn), the “Percent Effect” value is listed as 135.4%.

Turning to `O=C(NC1CC1)c1cc(NC(=O)N2CCSCC2)ccc1Cl`, the “Percent Effect” value was -25.35%. Turning to `CCCC(=O)N1CCC(c2cc[nH]n2)C1` (stereo not drawn), the “Percent Effect” value came to 112.5%. `CC(C)(C(=O)NCCS(N)(=O)=O)c1cccc(Br)c1`: the “Percent Effect” value worked out at -14.63%. The same measure for `CN1CCOC(CN(C(=O)CC2CCCC2)c2nccs2)C1` (stereo not drawn): -0.02384%; for `N#Cc1ccc(C(=O)N2C[C@H](OCc3cccnc3)[C@H]3COC[C@H]32)cc1`: 101.1%. The same measure for `COc1ccc(CNC(=O)Nc2ccc(CN3CCOC3=O)cc2)cc1`: 12.97%; for `CCN(CC)c1nc2sc(C(=O)NC(C)(C)C(=O)OC)cc2s1`: 3.402%. `CN(C)c1nccc(N2CCO[C@H]3CN(Cc4nccn4C)C[C@H]32)n1.O=C(O)C(F)(F)F`: the “Percent Effect” value stood at 90.41%.

Regarding `CN1CCN(CCCNCc2cc(O)c3cc(F)ccc3n2)CC1`, the “Percent Effect” value was -16.72%. For the compound `COC(=O)[C@@H](NC(=O)Nc1ccc(C(C)=O)cc1)C(C)C`, the “Percent Effect” value was 115.5%. Under `Cc1ccc(OCCNC(=O)C(C)n2cncn2)cc1` (stereo not drawn) stands -5.656%. As to `COCCN1CCN(CCCS(=O)(=O)c2ccccc2)CC1C` (stereo not drawn), the “Percent Effect” value is on record as 8.957%. As for `CC(C)COC(=O)N1CCCN(C(=O)c2ccnc(N(C)C)c2)CC1`, the “Percent Effect” value is 6.425%.

`CCOc1cc(F)ccc1NC(=O)N(C(C)CS(C)(=O)=O)C1CC1` (stereo not drawn): the “Percent Effect” value is -6.232%. Turning to `c1csc(N2CCCN(Cc3nc(C4CC4)no3)CC2)n1`, the “Percent Effect” value is listed as -5.415%. Regarding `Fc1cccc(-c2cccc(N3CCC(NC4CCCOC4)CC3)c2)c1` (stereo not drawn), the “Percent Effect” value was found to be 80.75%. Turning to `Cc1csc(N2CCN(C(=O)CCc3ccccn3)CC2)n1`, the “Percent Effect” value is reported as 1.737%.

Turning to `O=C(C1CCCN(c2nc3ccccc3cc2CO)C1)N1CCCC1` (stereo not drawn), the “Percent Effect” value stood at 10.01%. For `COc1cccc(-c2cc(NCc3nc(C)cs3)n(C)n2)c1`, the “Percent Effect” value is reported as -29%.

Take `CCS(=O)(=O)NCC(=O)N1CC2(CCCC2)c2c(F)cccc21`: the “Percent Effect” value is on record as -9.992%. Under `O=C(CC1CC1)N1CCC2(COCc3cnc(-c4cccnc4)nc32)C1` (stereo not drawn) stands 110.1%; under `Cc1ccc(CN(C)C(=O)CN2CCOC(Cn3cncn3)C2)o1` (stereo not drawn), -4.818%.

As for `Cc1nc(CN2CCCC2Cn2cccn2)nc2ccccc12` (stereo not drawn), the “Percent Effect” value is listed as 5.126%. Regarding `CS(=O)(=O)NC[C@]12COC[C@H]1CN(C(=O)CCc1ccccc1)C2`, the “Percent Effect” value is listed as -0.4913%. `CC(C)n1ccnc1CN1CCCN(C(=O)c2nccnc2N)CC1`: the “Percent Effect” value is recorded as 3.581%.

Consider `CC(C)CN1C(=O)c2ccc(C(=O)NCCc3c[nH]cn3)cc2C1=O`, for which the “Percent Effect” value is reported as 4.031%.

For the compound `O=C1CCNc2ccccc2CN1Cc1ccco1`, the “Percent Effect” value is 99.7%. For the compound `COCCN1CCC(c2cncc(-c3ccccc3C)n2)CC1`, the “Percent Effect” value was determined as 100.9%.

Consider `COc1ccc(CCNC(=O)C2CCC(Cn3cnnn3)CC2)cc1` (stereo not drawn), for which the “Percent Effect” value is recorded as -2.407%. Under `CC(C)C(=O)NCCc1cc2nc(-c3ccncc3)ccn2n1` stands 130.4%. Regarding `CC(C)n1cc2cc(NC(=O)CCS(C)(=O)=O)ccc2n1`, the “Percent Effect” value turned out to be -1.641%. As to `OC[C@H]1CCCN1c1nccc(-c2cncnc2C2CCCCC2)n1`, the “Percent Effect” value is reported as 101.1%.

Take `Cn1cc(CN2CCCC3(CCN(C(=O)c4cnccn4)C3)C2)cn1.O=C(O)C(F)(F)F.O=C(O)C(F)(F)F` (stereo not drawn): the “Percent Effect” value was -36.61%. Under `CCN(C)S(=O)(=O)N1CCC(C(O)c2ccc(F)cc2)CC1` (stereo not drawn) stands -5.224%.

For the compound `O=S(=O)(c1ccccc1)N1CCN(CCn2ccnc2)CC1`, the “Percent Effect” value came to -17.14%. As to `CCOCC1CCCN(C(=O)NCc2ccc(-c3ccn[nH]3)cc2)C1` (stereo not drawn), the “Percent Effect” value is reported as 107.6%. Regarding `Cc1ccn(-c2ccccc2NCc2scnc2C)n1`, the “Percent Effect” value is on record as -9.292%. For `COc1ccc(CNC(=O)c2cc3c(nc2O)CCC(C)C3)cc1` (stereo not drawn), the “Percent Effect” value is recorded as -13.47%. Turning to `N#Cc1cccc(NS(=O)(=O)c2ccc(C(=O)O)cc2F)c1`, the “Percent Effect” value is reported as 100.6%.

As for `CC(COc1ccccc1)NCc1nc(-c2cccnc2)no1` (stereo not drawn), the “Percent Effect” value is on record as -6.485%. As to `Cc1ccc(S(=O)(=O)N2CCC(N3CCCCC3)CC2)cc1C`, the “Percent Effect” value is 2.331%. The same measure for `CCc1nc(N2CCCC(CCOC)(C(=O)O)C2)ncc1C` (stereo not drawn): 2.702%; for `COC(C)c1noc(CN(C)c2ncc(Br)cn2)n1` (stereo not drawn): 13.56%. Regarding `COc1ccc(/C=C/CN2CCC3(CC2)CN(C)C(=O)O3)cc1`, the “Percent Effect” value was -13.05%. The same measure for `Cc1nc(CN2C[C@@H]3CN(c4ncc(F)cn4)C[C@@H]3C2=O)cs1.O=C(O)C(F)(F)F`: -12.56%; for `c1cc(-c2nnc([C@H]3CCN(C4CCOCC4)C3)o2)ccn1`: -3.579%. With `CC(=O)c1cc(C(=O)N2CCC3(CC2)Nc2ccccc2NC3=O)cs1`, the “Percent Effect” value is 16.29%. Under `NCC(=O)N1CCC(c2cccc(Oc3ccccc3)n2)CC1` stands 130.3%; under `CCC(CO)N(Cc1cccs1)C(=O)Cc1ccncc1` (stereo not drawn), -5.56%. `CN(C)CCN1C(=O)C[C@@H]2[C@@H]1CCN2S(=O)(=O)c1ccccc1.O=C(O)C(F)(F)F`: the “Percent Effect” value was found to be -18.17%. `Cc1cccc(CN2C[C@@H]3CN(C4CCOCC4)C[C@@H]3C2=O)c1.O=C(O)C(F)(F)F`: the “Percent Effect” value is 2.907%. The same measure for `Cn1cccc1C1CCCN1Cc1noc(C(C)(C)C)n1` (stereo not drawn): 89.29%; for `COc1ccc(C(C(=O)O)N(C)CCN2CCCC2)c(C)c1` (stereo not drawn): 0.7603%. As to `CNc1c(NCc2ccco2)c(=O)c1=O`, the “Percent Effect” value amounted to 113.6%.

Turning to `Cc1c[nH]c(CN(C)C(=O)C2CC(=O)N(Cc3ccncc3)C2)n1` (stereo not drawn), the “Percent Effect” value is reported as -14.3%. Take `COc1ccc(S(=O)(=O)NCC(c2cccn2C)N(C)C)cc1F` (stereo not drawn): the “Percent Effect” value is given as 1.104%.
